# Screening results: PubChem BioAssay, Paczesny and Yang Labs, IUPUI and University of Michigan
# The entries come from a sample that favours hits as a whole.
# ST2 inh = blocks human ST2 binding to IL-33 | Q01638 | AlphaLISA ST2-Fc/biotin-IL-33 interaction, 1 h | inhibition, % for hits at 17 µM | 2.3% of 78,000 active | AID 1259354; in the data active means inhibition above about 30%
# Target sequence (Q01638 whole entry, looked up): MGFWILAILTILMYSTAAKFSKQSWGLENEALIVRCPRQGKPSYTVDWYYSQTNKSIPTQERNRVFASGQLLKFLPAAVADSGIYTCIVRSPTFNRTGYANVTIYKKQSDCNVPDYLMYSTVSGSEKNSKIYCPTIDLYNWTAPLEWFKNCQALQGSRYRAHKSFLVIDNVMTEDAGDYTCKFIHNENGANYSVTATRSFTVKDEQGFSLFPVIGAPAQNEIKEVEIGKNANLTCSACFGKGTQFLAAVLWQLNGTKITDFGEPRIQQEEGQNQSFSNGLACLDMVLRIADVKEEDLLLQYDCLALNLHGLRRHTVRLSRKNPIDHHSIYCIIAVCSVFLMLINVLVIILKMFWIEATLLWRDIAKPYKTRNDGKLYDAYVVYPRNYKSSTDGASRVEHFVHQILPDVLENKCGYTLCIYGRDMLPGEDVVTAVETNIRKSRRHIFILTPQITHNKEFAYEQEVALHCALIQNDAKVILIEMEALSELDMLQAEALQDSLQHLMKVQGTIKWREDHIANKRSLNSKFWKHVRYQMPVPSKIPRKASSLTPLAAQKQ
# The depositor's hits bear a star; i = inactive; ! = a repeat was not active.
SMILES,ST2 inh
Cc1c(N=Cc2cc([N+](=O)[O-])ccc2N2CCCC2)c(=O)n(-c2ccccc2)n1C,36%*
COc1cc(S(=O)(=O)NCCC23CC4CC(CC(C4)C2)C3)c(C)cc1C,i
COc1cccc(OC)c1C(=O)N1CCN=C1SCc1c(F)cccc1Cl,i
COc1ccc2nc(SC(=O)c3ccccc3)nc(C)c2c1,43%*
CCOc1ccc(-c2csc(NC(=O)c3ccc(OC)c(OC)c3)n2)cc1,i
COc1cccc2ccc(/C=C/c3ccc4c(c3)OCO4)nc12,i
CC(=O)c1sc(Nc2nc3c(F)cccc3s2)nc1C,i
Oc1c(C=NC2CCCCC2)[nH]c2ccc(Br)c(Cl)c12,45%*
O=S(=O)(c1ccc(Cl)cc1)c1nc(/C=C/c2ccccc2)oc1N1CCOCC1,31%*
O=C(Nc1cccc(Cl)c1)c1cccs1,i
Cc1cc(Nc2ccccc2)nc(Nc2ccc(NC(=O)c3ccc(F)cc3)cc2)n1,i
Clc1ccccc1CN1CCc2c([nH]c3ccccc23)C1,i
Cn1c(=O)c2c(nc(NCCO)n2Cc2ccccc2Br)n(C)c1=O,i
O=C1C(=Cc2cccn2-c2ccc(Br)cc2)C(=O)c2ccccc21,i
O=C(NCCc1ccc(Cl)cc1)c1ccc(Cn2c(=O)[nH]c3ccsc3c2=O)cc1,37%*!
O=C(c1cnn2cc(CCO)cnc12)N1CCOC(C(F)(F)F)C1 (stereo unspecified),i
CCC(C)c1ccc(NC(=O)COC)cc1 (stereo unspecified),i
CCC1=C(c2ccc(OC)cc2)S(=O)(=O)N(CC(=O)NCCCc2ccccc2)C1=O,i
Cc1nnsc1CN(C)CC(=O)NC1CCCCCCC1,i
CCN(CC)S(=O)(=O)c1ccc2oc(C(=O)NC(C)c3ccccc3)c(C)c2c1 (stereo unspecified),i
c1ccc2c(c1)Nc1ccc3ccccc3c1S2,39%*
O=c1oc2ccccc2c(O)c1C=Nc1cccc(C(F)(F)F)c1,i
COc1ccc2nc(N=C(N)N)nc(C)c2c1,i
Cc1ccc(-c2csc(NC(=O)c3cc(=O)c4ccccc4o3)n2)c(C)c1,i
CSc1nnnn1-c1ccccc1,i
SMILES,ST2 inh
O=C1NC(=Nc2cccc(Br)c2)SC1(CO)CO,i
N#Cc1nc(COc2ccccc2Cl)oc1N1CCN(Cc2ccccc2)CC1,58%*
O=C1C=C(Nc2cccc(C(F)(F)F)c2)C(=O)c2ccccc21,31%*
Clc1ncnc2c1C(c1ccccc1)c1c(Cl)ncnc1O2,i
O=[N+]([O-])c1ccccc1CN1CCN(Cc2ccccn2)CC1,i
COc1cccc(-c2cc(N3CCN(S(C)(=O)=O)CC3)ncn2)c1,i
COCC(=O)Nc1c(C(=O)Nc2ccc(OC)cc2OC)oc2ccccc12,i
COc1ccc(NC(=O)c2sc3ccccc3c2Cl)cc1Cl,i
Cc1ccc2sc(-c3ccc(NC(=O)c4ccco4)cc3)nc2c1,i
O[C@@H]1C[C@@H](c2nc(-c3ccc4c(c3)OCO4)no2)N(Cc2ccc(Cl)cc2)C1,i
COc1ccc(NC(=O)c2ccccc2Br)cc1,i
O=C(CCC1=NS(=O)(=O)c2ccccc2N1)NCCC1=CCCCC1,i
Cc1nnsc1CN(C)C(=O)c1cc(-c2ccc(O)cc2)n[nH]1,i
Cc1ncsc1CCC(=O)NC(C)Cc1cnccn1 (stereo unspecified),i
COc1ccc(C(=O)OC(C)C(O)c2ccc(OC)cc2)cc1 (stereo unspecified),i
Cc1c(C(=O)N2CCN(c3cccc(Cl)c3)CC2)sc2nc(-c3ccccc3)cn12,i
Nc1nc(N)nc(-c2ccc(Oc3ccccc3)cc2)n1,i
CNC(=O)CN1C(=O)/C(=C/c2ccccc2F)Sc2ccccc21,i
Cc1ccc(Cn2c(CNC(=O)c3cccc(C)c3)nc3cccnc32)cc1,i
O=S(=O)(Cc1noc([C@@H]2C[C@@H](O)CN2Cc2cccc(OC(F)(F)F)c2)n1)c1ccc(F)cc1,i
CCOc1ccc2oc(-c3ccccc3)c(C(=O)N3CCOCC3)c2c1,i
COc1cc(-c2cc(Cl)c3c(c2)CC(CN)O3)nc(N)n1 (stereo unspecified),i
COc1ccc(C(CC(=O)N2CCN(c3cnccn3)CC2)c2ccccc2)cc1 (stereo unspecified),i
CC(=O)Nc1ccc(CN2CCN(c3ccc(Cl)cc3)CC2)cc1,i
O=C1Nc2ccccc2C1=Nc1ccc(C(=O)O)cc1,i
SMILES,ST2 inh
Cc1ncc2c(c1CNC(=O)CSc1ccccc1)CCN(C(=O)/C=C/C(C)C)C2,i
COc1ccc(CNc2ccc3c(c2)ncn3C)cc1OC,i
COc1ccc2cc3cc(C(=O)Nc4ccc(F)cc4F)sc3nc2c1,35%*
COc1ccccc1NC(=O)CSc1nc(O)cc(=O)n1-c1ccccc1C,i
c1c(CN2CCCCCCC2)nn2c1CNCCC2,i
COc1ccc(N=Cc2c(O)cc(C)c(Cl)c2C)cc1,43%*
O=[N+]([O-])c1ccc(Cl)c(N=Cc2ccc(Br)c([N+](=O)[O-])c2)c1,i
CCN1/C(=C2/N=C(c3ccccc3)OC2=O)C=Cc2ccccc21,56%*
Cc1c(N=Cc2ccccc2)cc([N+](=O)[O-])cc1[N+](=O)[O-],i
O=C(CN1C(=O)/C(=C/c2ccccc2F)Sc2ccccc21)NC1CCCC1,i
Cc1ccc(-c2nc(C(N)=O)c3c(n2)n(-c2ccc(C)c(C)c2)c(=O)n3Cc2ccccc2)c(C)c1,i
COc1ccc(OC)c(C=Nc2ccc(S(N)(=O)=O)cc2)c1,i
CC(C)c1nccn1CCCNC(=O)c1ccc(-c2ccsc2)nc1,i
COc1ccc(C2C(C(N)=O)=C(C)Nc3nc(SCc4ccccc4)nn32)cc1OC (stereo unspecified),i
Cc1c(C(=O)O)sc2[nH]c(=O)n(-c3ccc(Cl)cc3)c(=O)c12,i
CN(C)c1ncccc1CNC(=O)Cc1ccc(O)c(F)c1,i
CC1CCN(c2ncnc3ccccc23)CC1,i
CN1C[C@@H](NC(=O)COc2ccccc2)C[C@H]1c1nc(-c2cccnc2)no1,65%*
COc1cc(OC)c(OC)cc1/C=C1\N=C(c2ccc(OC)c([N+](=O)[O-])c2)OC1=O,i
COC(=O)[C@@H]1Cc2ncn(Cc3ccc(OC)cc3)c2CN1C(=O)c1ccc(OC)cc1,i
Cc1c(C(c2ccco2)c2c(C)n(C)n(-c3ccccc3)c2=O)c(=O)n(-c2ccccc2)n1C,i
Cc1nc(-c2ccc(O)cc2)cs1,i
Nc1c(Cl)cc(Cl)cc1[N+](=O)[O-],37%*
CCOC(=O)N1CCC(N2CCOC(CCc3ccccc3)C2)CC1 (stereo unspecified),i
CC(=O)c1cccc(NC(=O)CCc2c(C)nc3cc(-c4ccccc4)nn3c2C)c1,i
SMILES,ST2 inh
COCC(=O)NC[C@H]1O[C@@H](CO)[C@@H](O)[C@H]1N1CCCC1,i
O=[N+]([O-])c1ccc(N2CCN(Cc3ccsc3)CC2)cc1,i
CN(C)c1ccc(/C=C/c2ccnc3ccccc23)cc1,43%*
COc1cc(O)c2c(=O)c(O[C@@H]3O[C@H](CO[C@@H]4O[C@@H](C)[C@H](O)[C@@H](O[C@@H]5O[C@@H](C)[C@H](O)[C@@H](O)[C@H]5O)[C@H]4O)[C@H](O)[C@H](O)[C@H]3O)c(-c3ccc(O)c(O)c3)oc2c1,i
O=c1c2ccccc2c(-c2cccs2)nn1CCc1ccccc1,35%*
O=C(NCc1ccccc1)Nc1ccc(Cl)cc1,30%*
O=C(C1CC1)N1CCc2cc(S(=O)(=O)Nc3ccc(Cl)cn3)ccc21,i
